The results in this text go back to PubChem BioAssay.

A short description of test [1]: inhibitors of TNFa-induced NFkB p65 translocation, primary screen, imaging, HUVEC, MLSMR starter and 10KST1 sets (AID 438;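 active means inhibition above 20% together with a positive visual image hit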;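 further: compound added about 3h40 before a 20 min TNFalpha stimulation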;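 on inhibition: signal is the nuclear over cytoplasmic p65 intensity ratio per well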). Conditions: HUVEC TNFa-induced p65 nuclear translocation; cell count: measured here: nuclei count (cytotoxicity indicator), at 2.08 µM; inhibition: at 2 µM, stronger effect = higher value, 0% TNFa-plus-vehicle, 100% no-TNFa wells.
Test [2] in a line: reduction of polyQ htt aggregates in cells – imaging, exon1htt(103Q)mCFP cells, high-content imaging, primary screen (AID 483).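 Further: compound exposure lasted 3 days before fixation.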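 On nuclei count: percent of the per-plate median nuclei count of sample wells.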 Conditions: exon1htt(103Q)mCFP cell line, aggregate imaging, at 2 µM; inhibition of aggregation: stronger effect = higher value; nuclei count: measured here: cell count, toxicity.
Test [3] can be described thus: endothelial E-selectin expression blockers – imaging, HUVEC, immunofluorescence, MLSMR starter and 10KST1 sets, primary screen (AID 487;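 active means visually confirmed hit in the image check and inhibition above 20%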;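 on inhibition: signal is fraction of cell area covered by stained E-selectin grains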;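 on nuclei count: 100% = median nuclei count of all wells on the same plate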). Conditions: HUVEC TNFalpha-induced E-selectin immunofluorescence imaging, at 2 µM; inhibition: stronger effect = higher value; nuclei count: measured here: cell number, toxicity.
Test [4] has as its target Voltage-gated potassium channel subunit beta-2 (Rattus norvegicus) (UniProt P62483). The test can be described thus: inhibitors of rat Kvbeta2 reductase activity – biochemical, NADPH fluorescence, primary screen (AID 622;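 active means fluorescence slope higher than the sample average by over 3 SD, cut at about -0.22 in these data, passing the limit was not always enough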;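 further: slope of raw intensity against log time taken from 70 to 1610 s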). Conditions: recombinant KvBeta, 4-cyanobenzaldehyde reduction, at 10 µM, stronger effect = higher value.
Test [5] has the same target. The test can be described thus: enhancers of rat Kvbeta2 NADPH turnover – biochemical, NADPH fluorescence, primary screen (AID 623;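 active means NADPH fluorescence slope more negative than the mean of all samples by about 3 SD, 99.7% confidence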;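 further: fluorescence intensity change per second fitted from 20 to 320 s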). Conditions: Recombinant KvBeta, NADPH fluorescence decrease slope, 10 min; at 10 µM; stronger effect = lower value.
Test [6] concerns the target Alpha-2C adrenergic receptor (Homo sapiens) (UniProt P18825). The test can be described thus: compounds altering alpha2C-coupled GIRK flux – cell-based, HEK293 alpha2C/GIRK1/2, thallium flux, primary screen (AID 624;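 active means fluorescence slope after compound addition differing from the mean of all screened samples at 99.7% confidence, in either direction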;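 further: slope of fluorescence ratio to pre-addition baseline per second over 15 to 24 s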). Conditions: thallium flux BTC fluorescence, at 10 µM, actives lie on both sides.
A short description of test [7]: blockers of RIG-like receptor reporter activation – cell-based, Sendai virus stimulus, luciferase, 10K MLSCN set, TLR/RLR signaling modifier project, primary screen (AID 602276;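 active means inhibition at or above 50% at 10 µM; inactive means inhibition below 50%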;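 further: firefly luciferase from ISG56 promoter only with Renilla not read in this screen; 0% = Sendai virus plus DMSO and 100% = medium plus DMSO without virus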). Conditions: HEK293 RL24 IRF3 luciferase reporter, at 10 µM, stronger effect = higher value. For orientation: Reporter assays use an easily measured gene product as a stand-in for the process of interest.

Test [8] is described as follows: TLR3 IRF3 reporter activation blockers – cell-based, poly I:C stimulus, luciferase, 10K MLSCN set, primary screen (AID 602277;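 active means inhibition of the reporter signal at or above 50%; inactive means inhibition below 50%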). Conditions: HEK293-TLR3 RL24 IRF3 luciferase reporter, at 10 µM, stronger effect = higher value.

For orientation: inhibition means the change of the read-out against control, counted positive when it falls.

Structures are written as SMILES. The source made the active and inactive calls.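 How the source made its calls, unless noted: active means visual image review flags a hit and inhibition of aggregation exceeds 20%; inconclusive means visual hit but inhibition at or below 20%; inactive means no hit on visual image review.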

Voltage-gated potassium channel subunit beta-2 (Rattus norvegicus), sequence (P62483 whole entry, looked up): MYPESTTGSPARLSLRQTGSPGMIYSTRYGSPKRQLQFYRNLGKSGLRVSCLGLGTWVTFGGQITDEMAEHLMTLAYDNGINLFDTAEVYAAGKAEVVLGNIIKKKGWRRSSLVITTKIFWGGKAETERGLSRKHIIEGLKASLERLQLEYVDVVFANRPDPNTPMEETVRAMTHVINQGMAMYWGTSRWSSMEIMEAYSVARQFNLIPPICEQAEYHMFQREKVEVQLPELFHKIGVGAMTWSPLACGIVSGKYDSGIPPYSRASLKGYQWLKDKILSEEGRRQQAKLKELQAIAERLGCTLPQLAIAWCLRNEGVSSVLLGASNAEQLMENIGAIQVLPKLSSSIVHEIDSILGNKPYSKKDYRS
Alpha-2C adrenergic receptor (Homo sapiens), sequence (P18825 whole entry, looked up): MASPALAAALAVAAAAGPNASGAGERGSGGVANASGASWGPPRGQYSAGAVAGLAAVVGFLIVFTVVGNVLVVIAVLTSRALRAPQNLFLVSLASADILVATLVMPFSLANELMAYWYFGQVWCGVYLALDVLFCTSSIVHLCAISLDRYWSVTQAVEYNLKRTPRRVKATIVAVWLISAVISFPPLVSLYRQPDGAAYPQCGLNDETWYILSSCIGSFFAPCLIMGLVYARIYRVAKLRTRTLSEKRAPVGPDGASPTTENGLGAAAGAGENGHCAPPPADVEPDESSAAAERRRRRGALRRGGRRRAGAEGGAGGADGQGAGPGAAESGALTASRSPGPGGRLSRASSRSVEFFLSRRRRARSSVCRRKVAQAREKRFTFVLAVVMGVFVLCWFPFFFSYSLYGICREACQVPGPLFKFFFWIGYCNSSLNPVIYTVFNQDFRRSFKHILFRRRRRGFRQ

With `COc1ccc(Br)cc1CNC(=O)CCc1nc(-c2ccc(C)cc2)no1`, in test [1], the cell count was found to be 517. Also, the inhibition was -4% (inactive) in test [1], -2.8% (inactive) in test [3], 15.2% (inactive) in test [7] and 28.1% (inactive) in test [8]. In addition, the inhibition of aggregation in test [2] is -13.7% (inactive). Further, the results for the nuclei count in test [2] and in test [3] were 98.4% and 120%, respectively. Further, the fluorescence slope in test [4] was -0.314 (inactive). In addition, the NADPH fluorescence slope in test [5] was -6.4e-07 (inactive). For the same molecule, the slope in test [6] is 0.00305 (inactive).
Consider `COc1ccc(C)cc1S(=O)(=O)N(CC(=O)O)c1ccccc1`, for which, in test [1], the cell count stood at 343. Besides, the inhibition is 8.1% (inactive) in test [1], -90.2% (inactive) in test [3], 34.7% (inactive) in test [7] and 21% (inactive) in test [8]. In test [2], the inhibition of aggregation was -8% (inactive). Besides, the nuclei count in test [2] is 91.3%; in test [3], 144%. Further, the fluorescence slope in test [4] is -0.454 (inactive). The NADPH fluorescence slope in test [5] was 7.5e-06 (inactive). Besides, the slope in test [6] is 0.00642 (inactive).
Consider `CC1CCCCC1NC(=O)Cn1nnc(-c2ccc(Cl)cc2)n1` (centres undefined), for which the cell count in test [1] stood at 447. Also, the inhibition was 1.9% (inactive) in test [1], -27.6% (inactive) in test [3], -4.91% (inactive) in test [7] and -12% (inactive) in test [8]. Further, the inhibition of aggregation in test [2] was -8.6% (inactive). The nuclei count amounted to 92.4% in test [2] and 99.4% in test [3]. Also, in test [4], the fluorescence slope is -0.578 (inactive). Moreover, the NADPH fluorescence slope in test [5] was -2.2e-05 (inactive). The slope in test [6] was 0.00728 (inactive).
Consider `COc1ccc(-c2nnc(SCCC(=O)O)n2-c2ccccc2)cc1`, for which the cell count in test [1] is 348. The inhibition is 2.5% (inactive) in test [1], -10.9% (inactive) in test [3], 12.1% (inactive) in test [7] and 16.4% (inactive) in test [8]. Also, the inhibition of aggregation in test [2] was -19.5% (inactive). The nuclei count stood at 107% in test [2] and 124% in test [3]. Moreover, the fluorescence slope in test [4] is -0.644 (inactive). Besides, in test [5], the NADPH fluorescence slope was 1.6e-05 (inactive). Also, the slope in test [6] is 0.00524 (inactive).
Take `CC1CCCN(S(=O)(=O)c2coc(C(N)=O)c2)C1` (centres undefined): the cell count in test [1] worked out at 697. Besides, the inhibition in test [1] was -0.6% (inactive); in test [3], 1.5% (inactive); in test [7], 1.83% (inactive); in test [8], 25.1% (inactive). Besides, in test [2], the inhibition of aggregation is -15.4% (inactive). The nuclei count in test [2] came to 111%; in test [3], 95.6%. For the same molecule, the fluorescence slope in test [4] is -0.6 (inactive). In addition, the NADPH fluorescence slope in test [5] is -2.8e-05 (inactive). Moreover, in test [6], the slope was 0.00651 (inactive).
Regarding `Cc1ccccc1OCc1nnc2n1CC(C)S2` (centres undefined), the cell count in test [1] amounted to 547. For the same molecule, the inhibition in test [1] is 6.8% (inactive); in test [3] it was -53.4% (inactive); in test [7], 8.61% (inactive); in test [8], 13.6% (inactive). The inhibition of aggregation in test [2] is -4.9% (inactive). In addition, the nuclei count in test [2] stood at 131%; in test [3] it was 105%. Moreover, in test [4], the fluorescence slope is -0.562 (inactive). For the same molecule, in test [5], the NADPH fluorescence slope is -4e-05 (inactive). In test [6], the slope is 0.00737 (inactive).
Consider `CCOC(=O)c1ccc(S(=O)(=O)NC2CCCCCCC2)n1C`, for which the cell count in test [1] is 583. For the same molecule, the inhibition in test [1] is -1% (inactive); in test [3] it was -42.2% (inactive); in test [7] it was 17.3% (inactive); in test [8], 23.7% (inactive). Also, the inhibition of aggregation in test [2] was 3% (inactive). The values for the nuclei count in test [2] and in test [3] were 95.7% and 123%, respectively. In addition, the fluorescence slope in test [4] was -0.614 (inactive). Also, the NADPH fluorescence slope in test [5] is 5e-06 (inactive). The slope in test [6] is 0.00591 (inactive).
Consider `Cc1ccc(S(=O)(=O)N(CC(=O)NCc2ccco2)Cc2ccccc2F)cc1`, for which, in test [1], the cell count amounted to 308. For the same molecule, the inhibition was 2.4% (inactive) in test [1], -3.2% (inactive) in test [3], 8.9% (inactive) in test [7] and 11.9% (inactive) in test [8]. The inhibition of aggregation in test [2] is 14% (inactive). For the same molecule, the nuclei count turned out to be 92.3% in test [2] and 103% in test [3]. Besides, in test [4], the fluorescence slope is -0.524 (inactive). Further, in test [5], the NADPH fluorescence slope is 1.7e-06 (inactive). Further, in test [6], the slope is 0.00527 (inactive).
On to `CCCN1CCN(CCCNC(=O)C2CCCN(c3nc4ccc(OCC)cc4s3)C2)CC1` (centres undefined), for which the cell count in test [1] came to 513. Also, the inhibition in test [1] is -14% (inactive); in test [3], -18.5% (inactive); in test [7], -9.58% (inactive); in test [8], -10.2% (inactive). Further, in test [2], the inhibition of aggregation is 23.6% (inactive). Further, the nuclei count is 121% in test [2] and 119% in test [3]. The fluorescence slope in test [4] was -0.398 (inactive). For the same molecule, the NADPH fluorescence slope in test [5] is -4.5e-05 (inactive). Besides, in test [6], the slope was 0.00402 (inactive).
